Data: PubChem BioAssay
The source made the active and inactive calls.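 The calls were made as follows: active = compounds whose cell count with miR-34 switched on is under 0.7 times the count with it off; inactive = the rest.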

experiment: viability loss with induced miR-34 in A549 – imaging, A549 dox-inducible miR-34, nuclei and caspase counts, primary screen (AID 1347080); details: A549 miR-34 inducible, Hoechst nuclei count, 48 h; stronger effect = lower value; cell number ratio, induced over uninduced; also: test concentration not given here

SMILES	fold change
NCc1cccc2ccncc12	0.913 (inactive)
O=C(O)CCC/C=C\C[C@@H]1[C@@H](/C=C/[C@H](O)CCc2ccccc2)[C@H](O)C[C@@H]1O	0.915 (inactive)
CCCCC[C@H](O)/C=C/[C@@H]1[C@@H](C/C=C/CCCC(=O)O)[C@H](O)C[C@H]1O	0.95 (inactive)
CC\C=C/C=C/C=C/C=C\CCCCCCCC(=O)O	0.875 (inactive)
CCCCCCCCCCCCCCCNC(=O)C1CCCCC1	1.13 (inactive)
CCCC/C=C\CCCCCCCC(=O)OC	1.02 (inactive)
CC/C=C\C/C=C\C/C=C\CCCCCCCC(=O)OCC	0.898 (inactive)
O=C(O)CCC/C=C\C[C@@H]1[C@@H](/C=C/[C@@H](O)COc2ccccc2)[C@H](O)C[C@@H]1O	0.956 (inactive)
COc1ccc(/C=C/C(=O)CC(=O)/C=C/c2cccc(O)c2OC)cc1O	0.925 (inactive)
Cn1c([N+](=O)[O-])cc[n+]1C	0.892 (inactive)
O=C(O)CCC/C=C\C[C@H]1[C@@H](/C=C/[C@@H](O)CCc2ccccc2)[C@H](O)C[C@H]1O	0.969 (inactive)
Nc1nc2c([nH]c(=O)n2[C@@H]2O[C@H](CO)[C@@H](O)[C@H]2O)c(=O)[nH]1	1.03 (inactive)
CCCCC[C@H](O)/C=C/[C@@H]1[C@H]2C/C(=C\CCCC(=O)O)C[C@H]2C[C@H]1O	0.922 (inactive)
CCCCC[C@H](O)/C=C/[C@H]1CC[C@H](O)[C@@H]1CCCCCCC(=O)O	0.966 (inactive)
C=C1C[C@H](O)[C@H](C/C=C\CCCC(=O)O)[C@H]1/C=C/[C@@H](O)CCCCC	0.988 (inactive)
CC(C)OC(=O)CCC/C=C\C[C@@H]1[C@@H](/C=C/[C@H](O)C2Cc3ccccc3C2)[C@@H](F)C[C@@H]1O	0.981 (inactive)
CCCCCCCCCCCCCCCCOC[C@H](COP(=O)([O-])OCC[N+]1(C)CCCC1)OC(C)=O	0.82 (inactive)
COc1ccc2c(c1)c(CC(=O)Nc1cccnc1)c(C)n2C(=O)c1ccc(Cl)cc1	0.996 (inactive)
CCCCCCCCCCCCCCCCOC[C@H](COP(=O)([O-])OCC[N+](C)(C)C)SC(C)=O	0.92 (inactive)
CCCCC/C=C/C=C1/C=CC(=O)[C@@H]1C/C=C\CCCC(=O)O	0.952 (inactive)
C#CCOc1ccccc1CCCCCC(=O)O	1.11 (inactive)
CCCCC[C@H](O)/C=C/[C@@H]1[C@@H](C/C=C\CCCC(=O)OCC(O)CO)[C@@H](O)C[C@H]1O (stereo partly drawn)	0.942 (inactive)
O=C(CN=C(c1ccccc1)c1ccccc1)OCc1ccccc1	0.875 (inactive)
O=c1[nH]cc(CO)c(=O)[nH]1	1.01 (inactive)

same assay, conditions: A549 miR-34 inducible, Hoechst nuclei count, 48 h; measured here: relative caspase fold change +Dox/-Dox

SMILES	fold change
O=C(O)/C=C/CCCCCCCCC(=O)O	1.16
CCCCCCCCCCCSCC(=O)O	1.04
O=C1N[C@@H]2[C@@H](O)[C@@H](O)[C@H](O)[C@@H](CO)N2C1=O	0.979
NC(=O)c1cccc(-c2cccc(OC(=O)NCCCCCCc3ccccc3)c2)c1	0.743
CCCCC[C@H](O)/C=C/[C@H]1CC[C@@H](O)[C@@H]1CCCCCCC(=O)O	1.26
CCCCCCCCCCCCCCCC(=O)NC(CO)CO	0.974
CC(=O)[C@H]1[C@H](C#N)C[C@H]2[C@@H]3CC=C4C[C@@H](O)CC[C@]4(C)[C@H]3CC[C@@]21C	1.04
CCCCCCCCCCCCC/C=C/[C@H](O)[C@@H](CO)NC(=O)CCCCCCCCCCCCCCCCCCCCCCC	0.918
O=C(O)CCC/C=C\C[C@H]1C(=O)C=C[C@@H]1CC[C@@H](O)CCc1ccccc1	1.2
CC(C)CCCC(C)CCCC(C)CCCC(C)CC(=O)O (stereo not drawn)	0.832
CCCCCCCC/C=C\CCCCCCCC(=O)Nc1c(C(C)C)cccc1C(C)C	0.853
CCCc1oc(CCC(=O)O)c(C(=O)O)c1C	0.896
CCCCC(C)(C)[C@H](O)/C=C/[C@H]1[C@H](O)CC(=O)[C@@H]1CCCCCCC(=O)O	1.17
O=P(O)(O)OC1[C@@H](O)[C@H](O)C(O)[C@H](O)[C@@H]1O (stereo partly drawn)	0.602
CCCCCC(=O)/C=C/[C@H]1[C@H](O)CC(=O)[C@@H]1CCCCCCC(=O)O	1.35
NCc1cccc2ccncc12	0.524
O=C(O)CCC/C=C\C[C@@H]1[C@@H](/C=C/[C@H](O)CCc2ccccc2)[C@H](O)C[C@@H]1O	1.56
CCCCC[C@H](O)/C=C/[C@@H]1[C@@H](C/C=C/CCCC(=O)O)[C@H](O)C[C@H]1O	1.55
CC\C=C/C=C/C=C/C=C\CCCCCCCC(=O)O	0.385
CCCCCCCCCCCCCCCNC(=O)C1CCCCC1	0.274

SMILES	fold change
CCCC/C=C\CCCCCCCC(=O)OC	0.704
CC/C=C\C/C=C\C/C=C\CCCCCCCC(=O)OCC	0.639
O=C(O)CCC/C=C\C[C@@H]1[C@@H](/C=C/[C@@H](O)COc2ccccc2)[C@H](O)C[C@@H]1O	1.11
COc1ccc(/C=C/C(=O)CC(=O)/C=C/c2cccc(O)c2OC)cc1O	1.39
Cn1c([N+](=O)[O-])cc[n+]1C	0.659
O=C(O)CCC/C=C\C[C@H]1[C@@H](/C=C/[C@@H](O)CCc2ccccc2)[C@H](O)C[C@H]1O	0.334
Nc1nc2c([nH]c(=O)n2[C@@H]2O[C@H](CO)[C@@H](O)[C@H]2O)c(=O)[nH]1	0.878
CCCCC[C@H](O)/C=C/[C@@H]1[C@H]2C/C(=C\CCCC(=O)O)C[C@H]2C[C@H]1O	1.13
CCCCC[C@H](O)/C=C/[C@H]1CC[C@H](O)[C@@H]1CCCCCCC(=O)O	1.33
C=C1C[C@H](O)[C@H](C/C=C\CCCC(=O)O)[C@H]1/C=C/[C@@H](O)CCCCC	1.72
CC(C)OC(=O)CCC/C=C\C[C@@H]1[C@@H](/C=C/[C@H](O)C2Cc3ccccc3C2)[C@@H](F)C[C@@H]1O	2.25
CCCCCCCCCCCCCCCCOC[C@H](COP(=O)([O-])OCC[N+]1(C)CCCC1)OC(C)=O	1.31
COc1ccc2c(c1)c(CC(=O)Nc1cccnc1)c(C)n2C(=O)c1ccc(Cl)cc1	0.947
CCCCCCCCCCCCCCCCOC[C@H](COP(=O)([O-])OCC[N+](C)(C)C)SC(C)=O	0.945
CCCCC/C=C/C=C1/C=CC(=O)[C@@H]1C/C=C\CCCC(=O)O	1.85
C#CCOc1ccccc1CCCCCC(=O)O	0.728
CCCCC[C@H](O)/C=C/[C@@H]1[C@@H](C/C=C\CCCC(=O)OCC(O)CO)[C@@H](O)C[C@H]1O (stereo partly drawn)	1.39
O=C(CN=C(c1ccccc1)c1ccccc1)OCc1ccccc1	1.1
O=c1[nH]cc(CO)c(=O)[nH]1	1.05
